The record followed here is PubChem BioAssay AID1745845 (National Center for Advancing Translational Sciences (NCATS), 2022).

Molecules are shown by their SMILES. The whole screen tested about 360,000 compounds, of which about 2,600 (0.72%) were called active. Inconclusive results (about 5%) are left out. The list comes from a sample in which actives are over-represented; it also holds similar structures and randomly drawn compounds. A number with no mark means an inactive call. Calls follow the shape of the dose curve; as a rule, active = well fitted inhibition curve with a large enough effect; inconclusive = small, poorly fitted or top-dose-only effect; inactive = no such curve, though single readings can be large or run the other way.
% is scaled to controls: 0 for no effect and ±100 for the full control effect; potency is read from the fitted curve at half-maximal effect.

A short description of the assay: Primary qHTS for Inhibitors of ATXN expression. Also: nearly all actives have a fitted effect of over 55% in size. The conditions noted are these: HEK-293 ATXN2-luciferase reporter, luminescence, 24 h; series mostly up to 57 µM; activity change, negative = inhibition: at the top concentration. From the text: University of Utah School of Medicine, Salt Lake City, Utah
Spinocerebellar ataxia type 2 (SCA2) is a multisystem neurodegenerative disease caused by a dominantly acting mutation leading to expansion of a polyQ domain in the ataxin-2 protein (ATXN2). SCA2 patients develop progressive ataxia and later lose function in other neuronal systems. Prominent parkinsonian signs develop in some patients. Like many neurodegenerative disorders, no symptomatic or disease-modifying treatments are known.
The primary objective of the proposed research is to identify compounds inhibiting ATXN2 expression and to test them for efficacy in SCA2 mouse models. We have developed a cell-based assay paired with an in vivo mouse model using identical luciferase expression constructs. This approach takes advantage of an ATXN2-luciferase transgene, with the luciferase gene flanked by the upstream and downstream portions of the ATXN2 gene. Here we describe a 5-7 dose quantitative high thoroughput screen (qHTS) for compounds lowering ATXN2 expression. We screened the NIH Molecular Libraries Small Molecule Repository (MLSMR) and NCGC's mechanistically annotated (MIPE) and drug repurposing (NPC) collections of compounds for lowering expression of an ATXN2-luciferase reporter in HEK-293 cells. The assay is a multiplexed cell viability assay to ensure target reduction in the absence of cytotoxicity. Secondary qHTS assays included a CMV-luciferase reporter expressed in HEK-293 cells as well as a biochemical assay using recombinant luciferase to detect inhibitors of the reporter enzyme. Compounds that inhibit ATXN2 expression but is not cytotoxic were selected for confirmatory and secondary screens.
PROTOCOL TABLE (as described by Inglese J, Shamu CE and Guy RK. 2007)
SEQUENCE No. (e.g., 1, 2, 3, etc.); […] (e.g., Cells, Incubation, Reagent, etc.); VALUE; DESCRIPTION.
1; Cells; 4 uL; white, solid bottom, 1536-well Greiner assay plate.
2; Incubation; 2 hr; 37 degree C in 5% humidified CO2.
3; Compounds; 23 nL; Kalypsis pintool (Wako USA) equipped with a 1536-well pin head.
4; Incubation; 24 hr; 37 degree C in 5% humidified CO2.
5; Reagent; 1 uL; Gly-Phe-7-Amino-4-trifluoromethylcoumarin.
6; Incubation; 30 min; 37 degree C in 5% humidified CO2.
7; Detection; Fluorescence; ViewLux plate reader (PerkinElmer).
8; Reagent; 3 uL; SteadyGlo luciferase solution (Promega).
9; Incubation; 5 min; room temperature.
10; Detection; Luminescence; ViewLux plate reader (PerkinElmer).
NOTES (numbers refer to Sequence numbers above)
1. S2 cells expressing ATXN2-luciferase reporter were suspended in phenol-red free DMEM and dispensed in assay plates using a Multidrop Combi dispenser (Thermo Fisher Scientific).
2. Assay plates were incubated. Evaporation was prevented by covering assay plates with metal lids containing holes to allow gas diffusion.
3. Compounds were added in a dose response manner with the final concentrations of 57, 11.4, 2.28, 0.46, 0.091, 0.018, 0.0037 uM. Vehicle-only plates, with DMSO being pin-transferred to columns 5-48, were inserted uniformly at the beginning and the end of each library to monitor and record any shifts in assay performance.
5. 125 uM Gly-Phe-7-Amino-4-trifluoromethylcoumarin (MP Biomedicals) working concentration was used at a final concentration of 25 uM.
7. To assess cell viability; the assay plates were read using the ViewLux high-throughput CCD imager (PerkinElmer), wherein single end-point fluorescence measurement was acquired (excitation 405/10; emission 540/25 nm).
8. Detection reagent SteadyGlo Luciferase (Promega) was added to the assay plate.
10. Luminescence is then measured on the ViewLux imager equipped with a clear emission filter using a 2 sec exposure. All screening operations were performed on a fully integrated robotic system (Kalypsys) containing one RX-130 and two RX-90 anthropomorphic robotic arms (Staubli).
[…]
In the case of `COc1cc(C(=O)N2Cc3ccc(Br)cc3-n3nncc3C2)cc(OC)c1OC`, the “activity change, negative = inhibition” value is 7.09%.

For `O=S(=O)(O)C(F)(F)C(F)(F)C(F)(F)C(F)(F)F`, the “activity change, negative = inhibition” value is 3.26% [at 116 µM].

Turning to `C[C@]12CC[C@H](O)C[C@H]1CC[C@@H]1C2CC[C@]2(C)[C@@H](C3=CC(=O)OC3)[C@@H](O)C[C@]12O` (stereo not given in full), the Potency is 2 µM (active).

Regarding `CSCCC(c1nnnn1C(C)(C)C)N1CCC(n2c(=O)[nH]c3ccccc32)CC1` (stereo not given), the “activity change, negative = inhibition” value was -18.6%.

With `CC(C)=C[C@@H]1[C@@H](C(=O)OCc2coc(Cc3ccccc3)c2)C1(C)C`, the “activity change, negative = inhibition” value was -1.03%.

For the compound `O=C(N/N=C/c1ccc([N+](=O)[O-])o1)c1cc([N+](=O)[O-])cc([N+](=O)[O-])c1O`, the “activity change, negative = inhibition” value was 4.24%.

`CC(Cc1ccccc1)NC=O` (stereo not given): the “activity change, negative = inhibition” value was 7.92%.

`O=C(NCC1=C(c2ccc3ccccc3c2)C[C@@H]2CC[C@H]1N2Cc1ccco1)c1cccs1`: the “activity change, negative = inhibition” value is -20.2%.

`O=C1NC(=O)N(CCc2ccc(F)cc2)C(=O)/C1=C/C=C/c1ccccc1`: the Potency is 10 µM (active).

For the compound `COC(=O)CN(CCCl)P1(=O)OCCCN1CCCl` (stereo not given), the “activity change, negative = inhibition” value was 3.04%.

For the compound `CCOC(=O)[C@]12Cc3cc(OC)ccc3[C@H]1N(C(C)C)C(=O)c1ccccc12`, the Potency is 17.8 µM (active).

`O=P(OC1=CCCCC1)(c1ccccc1)c1ccccc1`: the “activity change, negative = inhibition” value is -7.03%.

In the case of `Oc1ccc2c3c1OC1[C@H](O)CC[C@@]4(O)[C@@H](C2)N(CC2CC2)CC[C@]314` (stereo not given in full), the Potency result is “inactive”.

For the compound `CO[C@]12CC[C@@]3(C[C@@H]1[C@](C)(O)C(C)(C)C)[C@@H]1Cc4ccc(O)c5c4[C@@]3(CCN1CC1CC1)[C@H]2O5`, the Potency is 35.5 µM (active).

Regarding `CNC(=S)N/N=C1\C2CN3CCN(C2)CC1(c1ccccc1)C3`, the “activity change, negative = inhibition” value was 1.34%.

Consider `CC(=Cc1csc(C)n1)[C@@H]1C[C@H]2O[C@]2(C)CCC[C@H](C)[C@@H](O)[C@@H](C)C(=O)C(C)(C)[C@@H](O)CC(=O)O1`, for which the “activity change, negative = inhibition” value is -17.3%.

For `O=C(NC1CCCCC1)N1Cc2cc(N3CCCCC3)ccc2-n2nncc2C1`, the “activity change, negative = inhibition” value is 2.55%.

Turning to `O=c1[nH]c2ccccc2n1C1CCN(C(c2ccccc2)c2nnnn2Cc2ccccc2)CC1` (stereo not given), the Potency is 25.1 µM (active).

On to `CCC(C)(O)C(=O)OC1C(=O)OC2CC3C(C)=CC(=O)C(O)C3(C)C3C4(O)OCC23C1C(C)C4O` (stereo not given), for which the Potency was 0.168 µM (active).

Take `CCCn1c(C(=O)c2ccccc2OC)nc2ccccc21`: the “activity change, negative = inhibition” value is 1.9%.

In the case of `S=C(NCCc1ccccc1)N1Cc2cc(N3CCOCC3)ccc2-n2nncc2C1`, the “activity change, negative = inhibition” value was -12.2%.

On to `O=c1[nH]c2ccccc2n1C1CCN(C(c2ccnc3ccccc23)c2nnnn2Cc2ccccc2)CC1` (stereo not given), for which the “activity change, negative = inhibition” value was 0%.

`CC(=O)NC(=O)NC(C)Cc1ccccc1` (stereo not given): the “activity change, negative = inhibition” value is 2.01%.

For the compound `CC1N=C(N)OC1c1ccccc1` (stereo not given), the “activity change, negative = inhibition” value is 7.78% [at 116 µM].

Take `O=C(O)COc1ccccc1/C=C1\C(=O)NC(=O)N(CCC2=CCCCC2)C1=O`: the “activity change, negative = inhibition” value is 6.1%.

Take `CC[N+]1(CCOC(=O)C(O)(c2ccccc2)c2ccccc2)CCCCC1`: the “activity change, negative = inhibition” value was 25.5%.

With `CC(Cc1ccccc1)NCCC(c1ccccc1)c1ccccc1` (stereo not given), the Potency was 28.2 µM (active).

Turning to `CCCOC(=O)c1cncn1C(C)c1ccccc1` (stereo not given), the “activity change, negative = inhibition” value is 9.45%.

`Cc1ncsc1CCCl`: the “activity change, negative = inhibition” value is 11.9%.

As for `COC(=O)C1=C(c2ccc(OCc3ccccc3)cc2)C[C@@H]2CC[C@H]1N2C(=O)NCc1cccc(F)c1`, the “activity change, negative = inhibition” value was -10.1%.

As to `CCOC(=O)[C@]12Cc3ccccc3[C@H]1N(C1CCCCC1)C(=O)c1cc(OC)ccc12`, the Potency was 7.94 µM (active).

Turning to `CC1=C(C(=O)O)N2C(=O)[C@@H](N)[C@H]2SC1`, the “activity change, negative = inhibition” value is 1.93% [at 25.6 µM].

In the case of `COC1C(O)C(C)OC(OC2CCC3(C=O)C(CCC4C3CCC3(C)C(C5=CC(=O)OC5)CCC43O)C2)C1O` (stereo not given), the “activity change, negative = inhibition” value is -78.8%.

Regarding `CCCCC1C(=O)NC(=O)N(C2CCCCC2)C1=O` (stereo not given), the “activity change, negative = inhibition” value was 10.8%.

As to `C[C@]12CCC3C(CC[C@H]4C[C@@H](O)CC[C@]34C)C1CC[C@@H]2O` (stereo not given in full), the “activity change, negative = inhibition” value was -11.2%.

With `COc1cccc(C(c2nnnn2-c2ccc3c(c2)OCCO3)N2CCC3(CC2)C(=O)NCN3c2ccccc2)c1OC` (stereo not given), the “activity change, negative = inhibition” value is -36.2%.

As to `O=C1NC(=O)N(c2ccc(F)cc2)C(=O)/C1=C/c1ccc2c(c1)CCCN2Cc1ccccc1`, the “activity change, negative = inhibition” value is -11.9%.

Regarding `Cc1cccc(Cn2cccc(C(=O)Nc3ccc4c(c3)OCCO4)c2=O)c1`, the “activity change, negative = inhibition” value was -24.9%.

Regarding `COC(=O)C1=C(c2ccc(OCc3ccccc3)cc2)C[C@@H]2CC[C@H]1N2C(=O)NCc1ccc(Cl)cc1`, the “activity change, negative = inhibition” value is -22.2%.

For the compound `NCCc1ccc(S(=O)(=O)F)cc1`, the “activity change, negative = inhibition” value was 1.91%.
